Source: PubChem BioAssay (Tox21)
Records with an inconclusive call do not appear. Activity calls are given as the source filed them. Unless noted, calls come from the whole dose curve; as a rule, active = well fitted curve in the direction sought with a large enough effect in the repeat runs; inconclusive = weak or mixed curves; inactive = no such curve, though single readings can be large; an effect the other way counts as inactive or inconclusive.

What was measured:
[1] = qHTS assay to identify small molecule agonists of the hypoxia (HIF-1) signaling pathway - cell viability counter screen (AID 1224844; calls by dose curve; note: nearly all actives have a fitted effect of over 50% in size)
How it was run: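 HRE-bla ME-180; 0.5% dFBS; cpd 17 h, 37C, 5% CO2; CellTiter-Glo lum., 30 min RT, post-FRET read, same wells.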

[2] = qHTS assay to identify small molecule agonists of H2AX (AID 1224845; active = well fitted activation curve with a large enough effect in the signal ratio in the repeat runs, not every such curve was filed as active; the % refers to the signal ratio)
How it was run: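 Phospho-H2AX Ser139 measured by HTRF (ex 320 nm; em 665 and 620 nm) after 24 hr antibody incubation. Compounds, 15 concentrations, 0.76% DMSO, were applied to CHO-K1 cells for 3hr at 37C before lysis.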

[3] = qHTS assay to identify small molecule agonists of the hypoxia (HIF-1) signaling pathway (AID 1224846; active = well fitted activation curve with a large enough effect in the signal ratio in the repeat runs, not every such curve was filed as active; the % refers to the signal ratio)
How it was run: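 Reporter induction in HRE-bla ME-180 cells is taken as agonism: cells sit 5 hrs after plating, receive compounds or DMSO only, incubate 17 hrs at 37C under 5% CO2, and are loaded with CCF4-AM for beta-lactamase FRET measurement.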

[4] = qHTS assay to identify small molecule agonists of H2AX - cell viability counter screen (AID 1224847; calls by dose curve; note: top concentration of the series differs between compounds; nearly all actives have a fitted effect of over 30% in size)
How it was run: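 Quantitative HTS viability measurement: CHO-K1 wild-type cells in serum (10% FBS) medium, short 3 hr drug exposure at 37C with 0.76% DMSO, CellTiter-Glo luminescent detection.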

[5] = qHTS RealTime-Glo MT Cell Viability Assay in HepG2 cells - 24 hour (AID 1224867); note: nearly all actives have a fitted effect of over 50% in size
How it was run: (§1)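 Compound treatment began 5 h after plating HepG2 cells (600/well) with NanoLuc luciferase and prosubstrate. Plates stayed at 37 C for 40 h; luminescence was captured at six time points, 0 h through 40 h.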

[6] = qHTS RealTime-Glo MT Cell Viability Assay in HEK293 cells - 32 hour (AID 1224868); note: top concentration of the series differs between compounds; nearly all actives have a fitted effect of over 50% in size
How it was run: (§2)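 Quantitative high-throughput screen of the Tox21 10K library in HEK293: cells and RealTime-Glo reagents plated together, compound added at 5 h, luminescence monitored through 40 h at 37 C.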

[7] = A CellTox Green Cytotoxicity Assay to monitor cytotoxicity in HEK293 cells - 0 hour (AID 1224869); note: nearly all actives have a fitted effect of over 50% in size
How it was run: (§3)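 Tox21 screen in HEK293: membrane-impermeant cyanine dye fluoresces on binding dead-cell DNA; compound pinned 5 h post-seeding, plates held at 37 C, signal read repeatedly through 40 h.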

[8] = qHTS RealTime-Glo MT Cell Viability Assay in HepG2 cells - 40 hour (AID 1224870); note: nearly all actives have a fitted effect of over 50% in size
How it was run: (§4)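 Real-time viability: cells seeded at 600 per well together with NanoLuc and cell-permeant prosubstrate, compounds added after 5 h incubation. Luminescence tracked at 0, 8, 16, 24, 32 and 40 h of exposure.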

[9] = A CellTox Green Cytotoxicity Assay to monitor cytotoxicity in HEK293 cells - 40 hour (AID 1224871); note: nearly all actives have a fitted effect of over 45% in size
How it was run: as §3

[10] = qHTS RealTime-Glo MT Cell Viability Assay in HEK293 cells - 16 hour (AID 1224872)
How it was run: as §2

[11] = qHTS RealTime-Glo MT Cell Viability Assay in HepG2 cells - 8 hour (AID 1224873); note: nearly all actives have a fitted effect of over 55% in size
How it was run: as §4

[12] = qHTS RealTime-Glo MT Cell Viability Assay in HEK293 cells - 40 hour (AID 1224874); details: RealTime-Glo luminescence; max response: hits give low values; note: nearly all actives have a fitted effect of over 50% in size
How it was run: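 HEK293 + NanoLuc + prosubstrate, 600 cells/well; 5 h, 37 C/5% CO2; compound 23 nL in DMSO by pintool; 37 C; luminescence read at 0, 8, 16, 24, 32 and 40 h time points.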

[13] = A CellTox Green Cytotoxicity Assay to monitor cytotoxicity in HEK293 cells - 24 hour (AID 1224875); note: nearly all actives have a fitted effect of over 45% in size
How it was run: as §3

[14] = A CellTox Green Cytotoxicity Assay to monitor cytotoxicity in HepG2 cells - 16 hour (AID 1224876); note: nearly all actives have a fitted effect of over 45% in size
How it was run: (§5)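 Measurements at 0, 8, 16, 24, 32 and 40 h of treatment captured CellTox Green fluorescence in HepG2 cells that had been co-plated with reagent and preincubated 5 h at 37 C/5% CO2.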

[15] = qHTS RealTime-Glo MT Cell Viability Assay in HepG2 cells - 32 hour (AID 1224877); note: nearly all actives have a fitted effect of over 55% in size
How it was run: as §1

[16] = A CellTox Green Cytotoxicity Assay to monitor cytotoxicity in HepG2 cells - 24 hour (AID 1224878); note: nearly all actives have a fitted effect of over 45% in size
How it was run: as §5

[17] = A CellTox Green Cytotoxicity Assay to monitor cytotoxicity in HepG2 cells - 40 hour (AID 1224879); note: nearly all actives have a fitted effect of over 40% in size
How it was run: as §5

[18] = qHTS assay to identify small molecule antagonists of the estrogen related receptor (ERR) signaling pathway from Tox21 library (AID 1224848); note: nearly all actives have a fitted effect of over 50% in size
How it was run: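 Luciferase luminescence (ONE-Glo, 30 min room temperature) was the read-out. Cells of the NTP-supplied ERR line, 2,000 per well, were given 6 h at 37 C before compound addition in DMSO and 18 h exposure at 37 C.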

[19] = qHTS assay to identify small molecule agonists of the estrogen related receptor (ERR) signaling pathway from Tox21 library (AID 1224849; calls by dose curve; note: nearly all actives have a fitted effect of over 15% in size); details: ERR reporter cell line, ONE-Glo luciferase, 18 h; at 92.4 µM (top of the series) unless noted
How it was run: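 Tox21 compounds tested for ERR agonism in an NTP reporter cell line: 18 h treatment at 37 C, then ONE-Glo luminescence.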
% is set by controls: 0 for no effect and ±100 for the full control effect.

OCC(Cl)CCl (stereo not given)
inactive: Potency [1] | outcome [2] | outcome [3] | Potency [4] | Potency [5] | Potency [6] | outcome [7] | Potency [8] | Potency [9] | Potency [10] | outcome [11] | max response [12] -0.453% | Potency [13] | Potency [14] | Potency [15] | Potency [16] | Potency [17]

COc1cccc([C@@]2(O)CCCC[C@@H]2CN(C)C)c1
inactive: Potency [1] | outcome [2] | outcome [3] | Potency [4] | Potency [18] | Potency [5] | Potency [6] | outcome [7] | Potency [8] | Potency [9] | Potency [10] | max response [12] 0.459% | Potency [13] | Potency [14] | Potency [15] | Potency [16] | Potency [17]

CCCCCCCCBr
inactive: Potency [1] | outcome [2] | outcome [3] | Potency [4] | Potency [5] | Potency [6] | outcome [7] | Potency [8] | Potency [9] | Potency [10] | max response [12] 2.41% | Potency [13] | Potency [15] | Potency [17]

CCCC(C)C1(CC)C(=O)N=C(S)NC1=O (stereo not given)
inactive: Potency [1] | outcome [2] | outcome [3] | Potency [4] | Potency [5] | Potency [6] | outcome [7] | Potency [8] | Potency [9] | Potency [10] | outcome [11] | Potency [13] | Potency [14] | Potency [16] | Potency [17]

CCOC(=O)N(C)N=O
inactive: Potency [1] | outcome [2] | outcome [3] | Potency [4] | Potency [18] | Potency [6] | outcome [7] | Potency [8] | Potency [9] | Potency [10] | outcome [11] | max response [12] 1.11% | Potency [13] | Potency [14] | Potency [15] | Potency [16] | Potency [17]

CC(=NC#N)N(C)Cc1ccc(Cl)nc1
inactive: Potency [1] | outcome [2] | outcome [3] | Potency [4] | Potency [5] | Potency [6] | outcome [7] | Potency [8] | Potency [9] | Potency [10] | outcome [11] | max response [12] 8.58% | Potency [13] | Potency [15] | Potency [16] | Potency [17]

N#CN=C1SCCN1Cc1ccc(Cl)nc1
inactive: Potency [1] | outcome [2] | outcome [3] | Potency [4] | Potency [18] | activity change, positive = activation [19] 7.53% | Potency [5] | Potency [6] | outcome [7] | Potency [8] | Potency [9] | Potency [10] | outcome [11] | Potency [13] | Potency [14] | Potency [15] | Potency [16] | Potency [17]

CN=CNc1ccc(C)cc1C
inactive: Potency [1] | outcome [2] | outcome [3] | Potency [4] | Potency [18] | Potency [5] | Potency [6] | outcome [7] | Potency [8] | Potency [9] | Potency [10] | outcome [11] | Potency [13] | Potency [14] | Potency [16] | Potency [17]

CCC(=O)c1ccc(Cl)cc1
inactive: Potency [1] | outcome [2] | outcome [3] | Potency [4] | Potency [18] | activity change, positive = activation [19] 6.34% | Potency [5] | outcome [7] | Potency [8] | Potency [9] | outcome [11] | Potency [13] | Potency [14] | Potency [15] | Potency [17]

CC1=C2[C@H]3OC(=O)[C@@H](C)[C@@H]3CC[C@@]2(C)C=CC1=O
inactive: Potency [1] | outcome [2] | outcome [3] | Potency [4] | Potency [18] | activity change, positive = activation [19] 5.47% [at 42.5 µM] | Potency [5] | Potency [6] | outcome [7] | Potency [8] | Potency [9] | outcome [11] | max response [12] 10.1% | Potency [13] | Potency [14] | Potency [17]

O=C(NC(O)C(Cl)(Cl)Cl)NC(O)C(Cl)(Cl)Cl (stereo not given)
inactive: Potency [1] | outcome [2] | outcome [3] | Potency [4] | Potency [5] | Potency [6] | outcome [7] | Potency [8] | Potency [9] | Potency [10] | outcome [11] | Potency [13] | Potency [14] | Potency [16] | Potency [17]

CCNP(=S)(OC)O/C(C)=C/C(=O)OC(C)C (stereo not given)
inactive: Potency [1] | outcome [2] | outcome [3] | Potency [4] | Potency [5] | Potency [6] | outcome [7] | Potency [8] | Potency [9] | Potency [10] | outcome [11] | max response [12] -13.5% | Potency [13] | Potency [14] | Potency [15] | Potency [16] | Potency [17]

CCN(CC)C1CCCCC1
inactive: Potency [1] | outcome [2] | outcome [3] | Potency [4] | Potency [18] | Potency [5] | Potency [6] | outcome [7] | Potency [8] | Potency [9] | Potency [10] | outcome [11] | max response [12] 2.39% | Potency [13] | Potency [15] | Potency [16] | Potency [17]
